{
  "source": "PubChem BioAssay AID504634",
  "about": "(The Scripps Research Institute Molecular Screening Center, 2011)",
  "note": "In all, about 340,000 compounds went through this assay and about 280 (0.082%) were called active. Rule as the data show it: active = inhibition mostly above about 23% (no sharp cut-off); inactive = mostly below about 18%. For the sample, actives were picked, then their nearest neighbours and some compounds at random.",
  "data": [
    {"target": "5-hydroxytryptamine receptor 5A (Homo sapiens) (UniProt P47898)", "sequence (P47898 whole entry, looked up)": "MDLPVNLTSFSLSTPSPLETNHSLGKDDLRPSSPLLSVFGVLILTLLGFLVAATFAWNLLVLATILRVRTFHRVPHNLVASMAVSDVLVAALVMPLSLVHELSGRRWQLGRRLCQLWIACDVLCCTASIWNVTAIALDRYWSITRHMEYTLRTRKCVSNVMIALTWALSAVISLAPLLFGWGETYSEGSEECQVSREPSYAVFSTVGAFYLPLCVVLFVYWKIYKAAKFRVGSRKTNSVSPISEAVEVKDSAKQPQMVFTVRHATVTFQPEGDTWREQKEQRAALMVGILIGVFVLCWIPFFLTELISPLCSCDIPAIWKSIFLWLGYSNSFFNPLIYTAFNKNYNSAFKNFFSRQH", "test": "inverse agonism at human 5-HT5A receptor – cell-based, luminescence, full-deck HTS, counter-screen for OPRM1-OPRD1 heterodimer inverse agonist project, primary screen (AID 504634);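 also: 0% = cells with DMSO and 100% = no-cell wells with DMSO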", "conditions": "HTR5A cell line, at 9.3 µM, stronger effect = higher value", "values": [
      {"smiles": "COC(=O)c1ccc(NC(=S)NN2CCOCC2)cc1", "inhibition": "13.4% (inactive)"},
      {"smiles": "COc1ccccc1CN(C)C(=O)C1(c2ccc(Cl)cc2)CC1", "inhibition": "21.3% (inactive)"},
      {"smiles": "COCCn1c(SCC(=O)Nc2cc(Cl)ccc2OC)nc2c(c1=O)SC(C)C2", "note": "(stereo not drawn)", "inhibition": "-31.9% (inactive)"},
      {"smiles": "O=C(NCCS(=O)(=O)N1CCN(c2ccc(F)cc2)CC1)c1ccc2c(c1)OCO2", "inhibition": "9.72% (inactive)"},
      {"smiles": "Cc1noc(C)c1COc1ccc(C(=O)NCCOc2ccccc2)cc1", "inhibition": "-0.9% (inactive)"},
      {"smiles": "CSCCC(NC(=O)COc1ccccc1)C(=O)OCCOc1ccc(Br)cc1", "note": "(stereo not drawn)", "inhibition": "-4.54% (inactive)"},
      {"smiles": "CC(C)CCN1CCN(C/C=C/c2ccco2)CC1CCO", "note": "(stereo not drawn)", "inhibition": "-0.83% (inactive)"},
      {"smiles": "CCN(CC(=O)Nc1cc(Cl)ccc1C)C(=O)CSCc1ccc(C)cc1", "inhibition": "-29.4% (inactive)"},
      {"smiles": "COCCCNS(=O)(=O)c1cccc(S(=O)(=O)c2cccc(S(=O)(=O)NCCCOC)c2)c1", "inhibition": "-5.56% (inactive)"},
      {"smiles": "Cc1cc(C)nc(SC(C)C(=O)N/N=C/c2cccs2)n1", "note": "(stereo not drawn)", "inhibition": "9.06% (inactive)"},
      {"smiles": "COc1ccc(S(=O)(=O)N2CCOC2CNC(=O)C(=O)NCc2ccc(F)cc2)cc1", "note": "(stereo not drawn)", "inhibition": "7.37% (inactive)"},
      {"smiles": "CCCCN(CC)C(=O)c1ccccc1Oc1ccccc1", "inhibition": "4.41% (inactive)"},
      {"smiles": "COc1ccc(NS(=O)(=O)c2cc(NC(=O)c3ccc(S(=O)(=O)N(C)C)cc3)ccc2N2CCOCC2)cc1", "inhibition": "8.03% (inactive)"},
      {"smiles": "O=C(NNc1cc(Cl)cc(Cl)c1)c1c(F)cccc1Cl", "inhibition": "5.05% (inactive)"},
      {"smiles": "O=C(NCCC1CCCCN1S(=O)(=O)c1ccccc1)C(=O)NCC1CCCO1", "note": "(stereo not drawn)", "inhibition": "-11.3% (inactive)"},
      {"smiles": "Cc1cc(C)n(-c2ccc(Cl)c(C(=O)O)n2)n1", "inhibition": "39.8% (active)"},
      {"smiles": "Cn1c(N)c(C(=O)COC(=O)c2cnc(Cl)c(Cl)c2)c(=O)n(C)c1=O", "inhibition": "13.4% (inactive)"},
      {"smiles": "CN(C)c1ccc(/C=C/C(=O)c2ccc(C(C)(C)C)cc2)cc1[N+](=O)[O-]", "inhibition": "-5.83% (inactive)"},
      {"smiles": "Cn1cnc(C(F)(F)F)c1-c1ccc([N+](=O)[O-])cc1", "inhibition": "8.1% (inactive)"},
      {"smiles": "COc1ccc([C@H]2CC(=O)C=C(c3ccc(CO)cc3)C2)cc1", "inhibition": "8.13% (inactive)"},
      {"smiles": "COc1ccc(N2CC(C)Cn3c2nc2c3c(=O)n(Cc3ccccc3F)c(=O)n2C)c(OC)c1", "note": "(stereo not drawn)", "inhibition": "6.23% (inactive)"},
      {"smiles": "CC(C)COc1ccc(C(=O)NNC(=O)CCC(=O)c2cccs2)cc1", "inhibition": "8.1% (inactive)"},
      {"smiles": "CC1(c2nnc(Cc3ccccc3)o2)CC(c2ccccc2F)=NO1", "note": "(stereo not drawn)", "inhibition": "-30.2% (inactive)"},
      {"smiles": "c1ccc2c(c1)OC1OC2Oc2ccccc21", "inhibition": "2.1% (inactive)"},
      {"smiles": "O=C1C(Cc2ccc(O)cc2)NC(=S)N1Cc1ccccc1", "note": "(stereo not drawn)", "inhibition": "-7.4% (inactive)"},
      {"smiles": "C=CCN1C=C(C(=O)c2ccccc2)C(=O)CC1", "inhibition": "6.15% (inactive)"},
      {"smiles": "NS(=O)(=O)c1ccc(CCNC(=O)c2ccc(Cl)c(S(=O)(=O)N3CCCCCC3)c2)cc1", "inhibition": "-7.96% (inactive)"},
      {"smiles": "CCC1CCCCN1CCCNC(=O)c1cc2c(Cl)nc3ccccc3c2s1", "note": "(stereo not drawn)", "inhibition": "5.42% (inactive)"},
      {"smiles": "COc1cccc(COC(=O)C2CCN(S(=O)(=O)c3cccs3)CC2)c1OC", "inhibition": "-12.6% (inactive)"},
      {"smiles": "CCCC1NC(=O)NC(C)=C1C(=O)OCC", "note": "(stereo not drawn)", "inhibition": "-17.2% (inactive)"},
      {"smiles": "CC1(C)CC(=O)C(C2c3ccccc3S(=O)(=O)c3ccccc32)C(=O)C1", "inhibition": "-6.15% (inactive)"},
      {"smiles": "C=CCNC(=O)C1CC=CCC1C(=O)O", "note": "(stereo not drawn)", "inhibition": "19.4% (inactive)"},
      {"smiles": "Cc1cccn2c(=O)c(C=O)c(Nc3ccc(S(N)(=O)=O)cc3)nc12", "inhibition": "-18.2% (inactive)"},
      {"smiles": "Cc1cc(C(=O)COc2ccccc2[N+](=O)[O-])c(C)n1-c1cccc(S(=O)(=O)N2CCOCC2)c1", "inhibition": "-23.2% (inactive)"},
      {"smiles": "CC[n+]1cc(C)ccc1/C=C/c1ccc(N(C)C)cc1", "inhibition": "9.17% (inactive)"},
      {"smiles": "C=C1CCN([C@@H](Cc2ccccc2)C(=O)N2CCOCC2)S(=O)(=O)c2ccccc21", "inhibition": "-14.5% (inactive)"},
      {"smiles": "CN(C)CCCNC(=S)N1CCN(c2nc(-c3ccccc3)cs2)CC1", "inhibition": "-13.5% (inactive)"},
      {"smiles": "CC(=O)CCS(=O)(=O)c1ccc(C)c(C)c1", "inhibition": "6.1% (inactive)"},
      {"smiles": "COC(=O)c1ccc(Sc2ccc(F)cc2)c(N)c1", "inhibition": "-3.93% (inactive)"},
      {"smiles": "COc1ccc(N2C(=O)C(CC(=O)Nc3ccc(F)cc3)N(CCc3cccs3)C2=O)cc1", "note": "(stereo not drawn)", "inhibition": "6.13% (inactive)"},
      {"smiles": "COc1ccc(S(=O)(=O)N2CCc3ccccc32)cc1C(=O)Nc1cc(S(C)(=O)=O)ccc1Cl", "inhibition": "-6.04% (inactive)"},
      {"smiles": "O=C(Cc1ccccn1)c1ccc(O)cc1O", "inhibition": "12.8% (inactive)"},
      {"smiles": "COc1ccc(CCNC(=O)COc2cc(C)cc3oc(=O)c(C)c(C)c23)cc1OC", "inhibition": "-41.4% (inactive)"},
      {"smiles": "CCOc1ccc(NC(=O)CC(Cc2ccc(Cl)cc2)C(=O)O)cc1", "note": "(stereo not drawn)", "inhibition": "11.4% (inactive)"},
      {"smiles": "Cc1c(CNCCc2ccccc2)c(C(=O)O)c(C)n1-c1ccccc1", "inhibition": "10.6% (inactive)"},
      {"smiles": "Cc1ccc(S(=O)(=O)C2(S(=O)(=O)c3ccc(C)cc3)CCCC2)cc1", "inhibition": "-9.41% (inactive)"},
      {"smiles": "Cc1cccc(C(=O)OC(C)CN2CCCC2)c1", "note": "(stereo not drawn)", "inhibition": "-16.4% (inactive)"},
      {"smiles": "CCc1ccc(NC(=O)CCNS(=O)(=O)c2cccs2)cc1", "inhibition": "-3.72% (inactive)"},
      {"smiles": "CCC1Nc2ncnc(N3CCN(c4ccccc4)CC3)c2N(Cc2ccc(Cl)cc2)C1=O", "note": "(stereo not drawn)", "inhibition": "72% (active)"},
      {"smiles": "CN(CCc1ccccc1)C(=O)c1cccc(NC(=O)Cc2ccc([N+](=O)[O-])cc2)c1", "inhibition": "-40.2% (inactive)"},
      {"smiles": "CN(C)c1ccc(/C=C/C(=O)c2ccc(O)cc2)cc1[N+](=O)[O-]", "inhibition": "5.01% (inactive)"},
      {"smiles": "CCCCCCCC1(C)NC(=O)N(CC(=O)Nc2cc(C)on2)C1=O", "note": "(stereo not drawn)", "inhibition": "-14.9% (inactive)"},
      {"smiles": "NS(=O)(=O)c1ccc(CCNC(=O)c2nc(CS(=O)(=O)c3ccc(Cl)cc3)no2)cc1", "inhibition": "-12.4% (inactive)"},
      {"smiles": "Cc1ccccc1-c1n[nH]c(=S)n1/N=C/c1ccc(-c2ccccc2Br)o1", "inhibition": "4.19% (inactive)"},
      {"smiles": "CC(=O)c1ccc(Oc2cc(C)nc(-n3nc(C)cc3C)n2)cc1", "inhibition": "6.21% (inactive)"},
      {"smiles": "CC(=O)c1ccc(N2CCN(C(=O)c3ccc(Cl)c(S(=O)(=O)NC4CC4)c3)CC2)c(F)c1", "inhibition": "-4.11% (inactive)"},
      {"smiles": "COc1ccc(-c2nnc(SC(C)C(=O)NC3CC3)o2)cc1", "note": "(stereo not drawn)", "inhibition": "24.2% (active)"},
      {"smiles": "NC(=O)c1cc(S(=O)(=O)NCCCc2ccco2)cs1", "inhibition": "1.79% (inactive)"},
      {"smiles": "COc1ccc(N(CC(=O)NC2CCCCC2)S(=O)(=O)c2c(C)[nH]c(=O)[nH]c2=O)cc1", "inhibition": "1.68% (inactive)"},
      {"smiles": "O=c1o[nH]c(-c2ccccc2)c1N=Nc1c(F)cccc1Cl", "inhibition": "-12.2% (inactive)"},
      {"smiles": "Cc1cc(C)c(S(=O)(=O)N2CCCC2CNC(=O)c2ccc3c(c2)OCO3)c(C)c1", "note": "(stereo not drawn)", "inhibition": "1.64% (inactive)"},
      {"smiles": "COc1ccc(/C=C/C(=O)c2cc(Br)ccc(=O)c2O)cc1", "inhibition": "-37% (inactive)"},
      {"smiles": "CCOC(=O)N1CCC(NC(=O)C(NS(=O)(=O)c2ccc3c(c2)CCN3C(=O)CC)C(C)C)CC1", "note": "(stereo not drawn)", "inhibition": "-32.3% (inactive)"}
    ]}
  ]
}
